PubChem BioAssay (Tox21)
A number with no mark means an inactive call. Results filed as inconclusive are left out. Where a call stands in place of a potency, no number is given. Activity calls are given as the source filed them. Unless noted, calls come from the whole dose curve.

Assays:
[1] = Nuclear factor erythroid 2-related factor 2/antioxidant responsive element (Nrf2/ARE) small molecule agonists: qHTS cell viability counter screen in human keratinocytes (AID 1919968; active = well fitted curve in the direction sought with a large enough effect in the repeat runs; an effect the other way counts as inactive or inconclusive; note: nearly all actives have a fitted effect of over 55% in size)
How it was run: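 KeratinoSens HaCaT cells, 1,500/well, preincubated 5 h, then exposed to compounds in DMSO for 23 h at 37 C/5% CO2. Viability read as CellTiter-Fluor fluorescence after 1 h, in the same wells as the ARE-luciferase read.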

[2] = Nuclear factor erythroid 2-related factor 2/antioxidant responsive element (Nrf2/ARE) small molecule agonists: luciferase reporter gene qHTS assay in human keratinocytes (AID 1919969); note: nearly all actives have a fitted effect of over 35% in size
[3] = target: Gonadotropin-releasing hormone receptor (Homo sapiens) (UniProt P30968); test: Human gonadotropin-releasing hormone receptor (GnRHR) small molecule agonists, calcium flux assay in GnRHR-HEK293 cells (AID 1920063); note: nearly all actives have a fitted effect of over 35% in size
Gonadotropin-releasing hormone receptor (Homo sapiens), sequence (P30968 whole entry, looked up): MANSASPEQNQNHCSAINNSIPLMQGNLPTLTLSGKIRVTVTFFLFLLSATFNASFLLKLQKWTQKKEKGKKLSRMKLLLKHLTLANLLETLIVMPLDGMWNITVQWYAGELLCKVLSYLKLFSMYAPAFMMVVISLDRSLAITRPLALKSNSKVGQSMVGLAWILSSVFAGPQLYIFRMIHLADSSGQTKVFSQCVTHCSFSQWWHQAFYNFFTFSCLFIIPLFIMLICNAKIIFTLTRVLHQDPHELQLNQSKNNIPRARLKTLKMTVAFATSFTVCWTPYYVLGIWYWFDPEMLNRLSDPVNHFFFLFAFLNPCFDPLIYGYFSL
How it was run: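 HEK293 cells stably expressing human GnRHR were dye-loaded for 1 h at 37 C. Compound was added in agonist mode and fluorescence (Ex/Em 480/540) recorded kinetically for 3 min. Fifteen concentrations, triplicates.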

[4] = target: KiSS-1 receptor (Homo sapiens) (UniProt Q969F8); test: Human kisspeptin (KISS1R) small molecule agonists, calcium flux assay in KISS1R-HEK293 cells (AID 1920064; active = well fitted curve in the direction sought with a large enough effect in the repeat runs; an effect the other way counts as inactive or inconclusive)
KiSS-1 receptor (Homo sapiens), sequence (Q969F8 whole entry, looked up): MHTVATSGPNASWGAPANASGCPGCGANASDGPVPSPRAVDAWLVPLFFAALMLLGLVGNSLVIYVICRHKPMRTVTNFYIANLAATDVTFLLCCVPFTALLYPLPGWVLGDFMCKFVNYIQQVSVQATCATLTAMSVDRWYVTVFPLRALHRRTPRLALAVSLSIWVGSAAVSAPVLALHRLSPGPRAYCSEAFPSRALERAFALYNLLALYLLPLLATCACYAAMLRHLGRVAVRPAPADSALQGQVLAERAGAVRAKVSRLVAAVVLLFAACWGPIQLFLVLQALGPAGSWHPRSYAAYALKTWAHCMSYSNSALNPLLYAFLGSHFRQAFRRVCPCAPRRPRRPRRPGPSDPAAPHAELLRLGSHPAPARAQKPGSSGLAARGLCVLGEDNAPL
How it was run: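 HEK293 cells stably expressing human KISS1R were loaded with calcium dye for 1 h at 37 C, then given compound; fluorescence (Ex/Em 480/540) was read kinetically for 3 min. Fifteen concentrations, triplicate.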

[5] = G protein-coupled receptor (GPCR) small molecule agonists, calcium flux assay: HEK293 wild type cell line counter screen (AID 1920065)
How it was run: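 Wild-type HEK293 cells plated 18 h, loaded with calcium dye 1 h at 37 C, then compounds added in agonist mode (ATP as positive control). Kinetic fluorescence Ex/Em 480/540 recorded 3 min at 1 sec intervals; 15 concentrations, triplicate.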

[6] = p53 small molecule agonists, cell-based qHTS assay with human liver microsomes (AID 1963577);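 note: p53 response element beta-lactamase reporter cells with liver microsomes plus NADPH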
How it was run: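 16 h, 37 C exposure of p53RE-bla cells to compounds with human liver microsomes and NADPH (0.5 mg/mL final each); detection via LiveBLAzer mixture, 2 h dark at room temperature.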

[7] = p53 small molecule agonists, cell-based qHTS assay with rat liver microsomes (AID 1963578)
How it was run: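 With rat liver microsomes and NADPH present (0.5 mg/mL final each), p53RE-bla cells are treated with compound for 16 h at 37 C. LiveBLAzer detection mixture is then applied for 2 h at room temperature in the dark.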

[8] = p53 small molecule agonists, cell-based qHTS assay with human liver microsomes: qHTS cell viability counter screen (AID 1963579); note: nearly all actives have a fitted effect of over 45% in size
How it was run: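 In this multiplexed counter screen, the reporter plates were subsequently treated with CellTiter-Glo so that cell viability, reflected by luminescence, could be recorded for p53RE-bla cells dosed 16 h with compounds under microsomal activation (HLM and NADPH).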

[9] = p53 small molecule agonists, cell-based qHTS assay with rat liver microsomes: qHTS cell viability counter screen (AID 1963580); note: nearly all actives have a fitted effect of over 45% in size
How it was run: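 p53RE-bla HCT-116 cells were exposed 16 h at 37 C to compounds with rat liver microsomes (0.5 mg/mL) and NADPH (0.5 mg/mL). Viability was measured in the same wells as ATP content by CellTiter-Glo luminescence.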

[10] = p53 small molecule agonists, cell-based qHTS assay: qHTS cell viability counter screen (AID 1963581); note: nearly all actives have a fitted effect of over 45% in size
How it was run: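 p53RE-bla HCT-116 cells, compounds added 5 h after plating and incubated 16 h at 37 C. Cytotoxicity measured in the same wells as intracellular ATP by CellTiter-Glo luminescence after 30 min at room temperature.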

[11] = p53 small molecule agonists, cell-based qHTS assay (AID 1963582; active = well fitted activation curve with a large enough effect in the signal ratio in the repeat runs, not every such curve was filed as active; the % refers to the signal ratio)
How it was run: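 p53RE-bla reporter cells, compounds added in DMSO after 5 h plating, incubated 16 h at 37 C. Beta-lactamase read via 2 h room-temperature LiveBLAzer B/G FRET substrate, fluorescence intensity.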

[12] = target: 5-hydroxytryptamine receptor 2A (Homo sapiens) (UniProt P28223); test: 5-hydroxytryptamine receptor 2A (HTR2A) small molecule agonists, cell-based qHTS assay (AID 1963587); note: nearly all actives have a fitted effect of over 30% in size
5-hydroxytryptamine receptor 2A (Homo sapiens), sequence (P28223 whole entry, looked up): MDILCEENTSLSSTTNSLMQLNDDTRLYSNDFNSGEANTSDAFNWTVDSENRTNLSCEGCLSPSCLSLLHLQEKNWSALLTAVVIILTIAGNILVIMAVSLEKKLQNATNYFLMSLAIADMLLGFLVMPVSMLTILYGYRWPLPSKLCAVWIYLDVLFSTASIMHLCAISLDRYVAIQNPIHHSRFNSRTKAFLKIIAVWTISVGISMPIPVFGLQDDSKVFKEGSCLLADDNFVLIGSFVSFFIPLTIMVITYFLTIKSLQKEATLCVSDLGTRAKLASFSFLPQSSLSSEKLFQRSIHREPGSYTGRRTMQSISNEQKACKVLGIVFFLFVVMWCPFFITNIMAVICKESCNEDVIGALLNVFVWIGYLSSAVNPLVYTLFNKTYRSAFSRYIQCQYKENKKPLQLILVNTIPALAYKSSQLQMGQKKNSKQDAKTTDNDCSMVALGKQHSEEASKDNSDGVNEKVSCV
How it was run: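 CHO cells stably expressing human HTR2A, plated 18 h, loaded with calcium dye 1 h at 37 C. Agonist mode: compounds added and intracellular calcium fluorescence recorded kinetically for 2 min at 1 sec intervals.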

[13] = target: Muscarinic acetylcholine receptor M1 (Homo sapiens) (UniProt P11229); test: Cholinergic receptor muscarinic 1 (CHRM1) small molecule antagonists, cell-based qHTS assay (AID 1963588); note: nearly all actives have a fitted effect of over 40% in size; note: potency is the fitted concentration of half-maximal effect
Muscarinic acetylcholine receptor M1 (Homo sapiens), sequence (P11229 whole entry, looked up): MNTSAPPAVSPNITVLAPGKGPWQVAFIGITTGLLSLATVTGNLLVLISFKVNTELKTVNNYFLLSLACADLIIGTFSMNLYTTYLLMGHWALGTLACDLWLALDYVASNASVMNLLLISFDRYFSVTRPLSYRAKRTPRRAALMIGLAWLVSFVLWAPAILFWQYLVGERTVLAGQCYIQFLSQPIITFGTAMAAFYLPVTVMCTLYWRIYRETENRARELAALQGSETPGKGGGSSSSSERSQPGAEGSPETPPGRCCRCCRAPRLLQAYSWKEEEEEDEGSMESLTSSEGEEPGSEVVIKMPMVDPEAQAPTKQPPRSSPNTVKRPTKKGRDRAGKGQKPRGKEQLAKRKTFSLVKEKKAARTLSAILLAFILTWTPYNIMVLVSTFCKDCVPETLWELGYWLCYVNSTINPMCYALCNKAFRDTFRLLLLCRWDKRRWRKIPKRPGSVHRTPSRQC
How it was run: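 CHRM1-CHO calcium-flux assay, antagonist mode. Cells were seeded 18 h, dye-loaded 1 h at 37 C and given compound for 5 min at RT, then acetylcholine was added at 50nM. FDSS fluorescence was read 3 min; 15 concentrations, three runs.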

[14] = target: Muscarinic acetylcholine receptor M1 (Homo sapiens) (UniProt P11229); test: Cholinergic receptor muscarinic 1 (CHRM1) small molecule agonists, cell-based qHTS assay (AID 1963589); note: nearly all actives have a fitted effect of over 35% in size
How it was run: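 CHO cells stably expressing human CHRM1 were loaded with calcium dye for 1 h at 37 C, then compound was added in agonist mode. Intracellular calcium fluorescence was followed kinetically at 1 s intervals. Fifteen concentrations were tested in three independent runs.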

[15] = cAMP Responsive Elements (CRE) small molecule agonists, cell-based qHTS assay (AID 1963590)
How it was run: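 CRE-bla HEK 293T cells, 2,000/well in DMEM with 10% dialyzed FBS and 25 mM HEPES, pre-incubated 18 h at 37 C, then exposed to compound 3 h at 37 C. Beta-lactamase reporter read with LiveBLAzer B/G FRET substrate after 2 h at room temperature.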

[16] = cAMP Responsive Elements (CRE) small molecule antagonists, cell-based qHTS assay (AID 1963591; active = well fitted inhibition curve with a large enough effect in the signal ratio in the repeat runs, not every such curve was filed as active; the % refers to the signal ratio)
How it was run: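 CRE-bla HEK293T cells plated 18 h, then given compound plus NKH477 at 0.25 uM final for 3 h at 37C. Beta-lactamase reporter read with LiveBLAzer B/G FRET substrate after 2 h at room temperature.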

[17] = target: Beta-2 adrenergic receptor (Homo sapiens) (UniProt P07550); test: Adrenergic beta2 receptor (ADRB2) small molecule antagonists, cell-based qHTS assay (AID 1963592); note: series mostly up to about 92 µM; nearly all actives have a fitted effect of over 50% in size
Beta-2 adrenergic receptor (Homo sapiens), sequence (P07550 whole entry, looked up): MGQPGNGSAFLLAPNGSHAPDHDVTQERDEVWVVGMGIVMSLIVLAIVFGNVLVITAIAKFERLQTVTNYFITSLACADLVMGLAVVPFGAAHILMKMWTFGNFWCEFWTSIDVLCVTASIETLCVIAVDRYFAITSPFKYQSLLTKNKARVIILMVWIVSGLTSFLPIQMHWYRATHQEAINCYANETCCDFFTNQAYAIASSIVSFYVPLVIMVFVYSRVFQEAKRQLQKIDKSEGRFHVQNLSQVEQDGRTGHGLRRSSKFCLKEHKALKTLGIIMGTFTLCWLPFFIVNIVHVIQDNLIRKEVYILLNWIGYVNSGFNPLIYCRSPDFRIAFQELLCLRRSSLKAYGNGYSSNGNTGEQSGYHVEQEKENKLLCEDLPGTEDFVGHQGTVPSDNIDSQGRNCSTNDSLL
How it was run: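 Cells (CHO, stable ADRB2 overexpression) incubated 18-20hr at 37C; compounds added from DMSO; agonist mix (1nM isoproterenol, 100uM IBMX, 25uM Ro-20-1724) added; 0.5hr RT; d2-cAMP and anti-cAMP-cryptate added; 1hr RT; 665/615 nm read.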

[18] = target: Beta-2 adrenergic receptor (Homo sapiens) (UniProt P07550); test: Adrenergic beta2 receptor (ADRB2) small molecule agonists, cell-based qHTS assay (AID 1963593);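 note: CHO cells stably overexpressing human ADRB2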
How it was run: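 CHO cells stably over-expressing ADRB2 were plated overnight at 37C, then dosed with compounds plus a stimulation mix containing 100uM IBMX and 25uM Ro-20-1724 for 0.5hr at room temperature. cAMP was measured by HTRF competition, 1hr.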

[19] = target: D(2) dopamine receptor (Homo sapiens) (UniProt P14416); test: Dopamine D2 receptor (DRD2) small molecule agonists, cell-based qHTS assay (AID 1963594); note: nearly all actives have a fitted effect of over 35% in size
D(2) dopamine receptor (Homo sapiens), sequence (P14416 whole entry, looked up): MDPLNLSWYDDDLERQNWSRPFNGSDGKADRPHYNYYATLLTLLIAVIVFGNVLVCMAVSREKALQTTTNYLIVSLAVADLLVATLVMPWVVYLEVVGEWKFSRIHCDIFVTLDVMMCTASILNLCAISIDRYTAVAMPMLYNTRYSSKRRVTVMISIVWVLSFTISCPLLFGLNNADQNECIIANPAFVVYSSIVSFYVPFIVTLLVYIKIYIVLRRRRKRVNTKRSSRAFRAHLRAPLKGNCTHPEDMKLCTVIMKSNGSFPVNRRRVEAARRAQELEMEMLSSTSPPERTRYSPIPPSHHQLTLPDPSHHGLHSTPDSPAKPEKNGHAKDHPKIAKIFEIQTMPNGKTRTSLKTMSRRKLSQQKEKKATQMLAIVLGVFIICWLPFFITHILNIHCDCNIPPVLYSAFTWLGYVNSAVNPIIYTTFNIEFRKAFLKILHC
How it was run: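 HEK293 cells stably expressing human DRD2, pre-treated with PDE inhibitor Ro20-1724 (0.1 mM final) and compound 10 min at room temperature, then stimulated with NKH477 (200nM […]) for 30 min. cAMP read by HTRF (665/620 nm).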

[20] = target: D(2) dopamine receptor (Homo sapiens) (UniProt P14416); test: Dopamine D2 receptor (DRD2) small molecule antagonists, cell-based qHTS assay (AID 1963595; active = well fitted inhibition curve with a large enough effect in the signal ratio in the repeat runs, with a control signal flat; the % refers to the signal ratio)
How it was run: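 DRD2-HEK293; 0.1 mM Ro20-1724; cpd 10 min RT; NKH477 200 nM + quinpirole 12 nM, 30 min RT; HTRF cAMP (cAMP-d2/anti-cAMP cryptate), 665/620 nm ratio after 1 h.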

| Structure (SMILES) | Potency [1] | Potency [2] | Potency [3] | outcome [4] | outcome [5] | Potency [6] | Potency [7] | Potency [8] | Potency [9] | Potency [10] | Potency [11] | Potency [12] | Potency [13] | Potency [14] | Potency [15] | Potency [16] | Potency [17] | Potency [18] | Potency [19] | Potency [20] |
| --- | --- | --- | --- | --- | --- | --- | --- | --- | --- | --- | --- | --- | --- | --- | --- | --- | --- | --- | --- | --- |
| NC(=O)c1cn(Cc2c(F)cccc2F)nn1 | inactive | inactive | inactive | inactive | inactive | inactive | inactive | inactive | inactive | inactive | inactive | inactive | inactive | inactive | inactive | inactive | inactive | inactive | inactive | inactive |
| O=C(c1ccco1)N1CCNCC1 | inactive | inactive | inactive | inactive | inactive | inactive | inactive | inactive | inactive | inactive | inactive | inactive | inactive | inactive | inactive | inactive | inactive | inactive | inactive | inactive |
| CCCCOC(=O)CC | inactive | inactive | inactive | inactive | inactive | inactive | inactive | inactive | inactive | inactive | inactive | inactive | inactive | inactive | inactive | inactive | inactive | inactive | inactive | inactive |
| CN1CC(=O)NC1=N | inactive | inactive | inactive | inactive | inactive | inactive | inactive | inactive | inactive | inactive | inactive | inactive | inactive | inactive | inactive |  | inactive |  | inactive | inactive |
| CCOC(=O)c1ccc(OC(=O)CCCCCN=C(N)N)cc1 | inactive | inactive | inactive | inactive | inactive | inactive | inactive | inactive | inactive | inactive | inactive | inactive | 7.29 µM (active) | inactive | inactive | inactive | inactive | inactive | inactive |  |
| CC(=O)O[C@H]1CC[C@@]2(C)C(=CC[C@@H]3[C@@H]2CC[C@]2(C)C(C(C)=O)=CC[C@@H]32)C1 | inactive | inactive | inactive | inactive | inactive | inactive | inactive | inactive | inactive | inactive | inactive | inactive | inactive | inactive | inactive | inactive | inactive | inactive |  | inactive |
| O=C(CO)[C@@H](O)[C@H](O)[C@H](O)CO | inactive | inactive | inactive | inactive | inactive | inactive | inactive | inactive | inactive | inactive | inactive | inactive | inactive | inactive | inactive | inactive | inactive |  | inactive | inactive |
